# Measurements: PubChem BioAssay (EPA / NIEHS)
# Results filed as inconclusive are left out. Activity calls are given as the source filed them. Rule for the calls: active = hit-call score of the fitted dose curve at least 0.9, where 1 is the maximum; inconclusive = response in the unintended direction; inactive = score below 0.9.
# Columns and labels:
# [1] = TOX21_p53_BLA_p2_viability: Viability Assessment in the Tox21 HCT-116 p53 Agonism Beta-lactamase Assay, Phase 2 (AID 2283591);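 note: compound exposure lasted 16 h at 37 °C; actives lower the ATP signal meaning cytotoxicity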
# How it was run: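 HCT-116 p53-bla cells (4000/well) rested 5 h at 37C, then received compounds in DMSO (217-fold dilution) for 16 h at 37C, 5% CO2. After the CCF4 read, CellTiter-Glo was added; ATP luminescence was read after 30 min at room temperature.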
# [2] = target: Cellular tumor antigen p53 (Homo sapiens) (UniProt P04637); experiment: TOX21_p53_BLA_p2_ratio: Tox21 HCT-116 p53 Agonism Beta-lactamase Assay, Ratio, Phase 2 (AID 2283592)
# Chain of Cellular tumor antigen p53 (Homo sapiens) (P04637 whole entry, looked up): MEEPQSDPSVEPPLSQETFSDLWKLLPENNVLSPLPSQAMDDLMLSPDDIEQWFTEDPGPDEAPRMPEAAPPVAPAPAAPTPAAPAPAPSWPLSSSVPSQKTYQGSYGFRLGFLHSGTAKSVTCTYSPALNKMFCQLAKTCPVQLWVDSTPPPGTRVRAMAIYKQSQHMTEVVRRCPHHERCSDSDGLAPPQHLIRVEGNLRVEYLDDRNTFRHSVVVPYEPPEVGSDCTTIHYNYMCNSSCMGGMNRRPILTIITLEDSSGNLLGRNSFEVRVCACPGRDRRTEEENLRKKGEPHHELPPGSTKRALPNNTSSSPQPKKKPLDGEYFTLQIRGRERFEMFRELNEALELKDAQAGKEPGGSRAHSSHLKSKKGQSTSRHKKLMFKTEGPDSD
# How it was run: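 Human colon HCT116 cells with an inducible p53 beta-lactamase reporter are exposed to test chemicals for 16 h at 37C. Reporter induction is read as the 460/530 nm emission ratio after CCF4-AM loading, normalized to DMSO.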
# [3] = TOX21_p53_BLA_p3_viability: Viability Assessment in the Tox21 HCT-116 p53 Agonism Beta-lactamase Assay, Phase 3 (AID 2283593);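 note: cells exposed to compound for 16 h before reading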
# How it was run: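 HCT-116 cells (4000/well) rested 5 h at 37C, then got DMSO compounds by pin tool (217-fold dilution) for 16 h at 37C, 5% CO2. After the bla read, CellTiter-Glo was added and luminescence read at 30 min, room temperature.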
# [4] = target: Cellular tumor antigen p53 (Homo sapiens) (UniProt P04637); experiment: TOX21_p53_BLA_p3_ratio: Tox21 HCT-116 p53 Agonism Beta-lactamase Assay, Ratio, Phase 3 (AID 2283596)
# How it was run: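 HCT116 p53-bla cells (4000/well) given compound in DMSO (217-fold dilution) after 5 h, incubated 16 h at 37C. CCF4-AM substrate 2 h at room temperature; 460/530 nm emission ratio, gain fitted against DMSO.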
# [5] = TOX21_p53_BLA_p4_viability: Viability Assessment in the Tox21 HCT-116 p53 Agonism Beta-lactamase Assay, Phase 4 (AID 2283597);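 note: hits lower the luminescence signal meaning cytotoxicity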
# How it was run: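 Luminescent ATP readout (CellTiter-Glo, 30 min, room temperature) in the same wells as the p53 bla ratio. HCT116 cells were treated for 16 h at 37C with DMSO-dissolved compounds.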
# [6] = target: Cellular tumor antigen p53 (Homo sapiens) (UniProt P04637); experiment: TOX21_p53_BLA_p5_ratio: Tox21 HCT-116 p53 Agonism Beta-lactamase Assay, Ratio, Phase 5 (AID 2283599)
# How it was run: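 HCT-116 cells carrying a p53-inducible beta-lactamase reporter were seeded at 4000 cells/well and dosed after 5 h with compound in DMSO (217-fold dilution). After 16 h at 37C, CCF4-AM substrate was added for 2 h, and the 460/530 nm emission ratio was scored as gain-of-signal versus DMSO.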
# [7] = TOX21_p53_BLA_p5_viability: Viability Assessment in the Tox21 HCT-116 p53 Agonism Beta-lactamase Assay, Phase 5 (AID 2283600)
# How it was run: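 Seeded cells (4000/well) settle 5 h before compound addition. Plates then incubate 16 h at 37C, receive FRET substrate for 2 h, and finally CellTiter-Glo, with luminescence measured after a 30 min room-temperature incubation.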
# [8] = target: Cellular tumor antigen p53 (Homo sapiens) (UniProt P04637); experiment: TOX21_p53_BLA_p4_ratio: Tox21 HCT-116 p53 Agonism Beta-lactamase Assay, Ratio, Phase 4 (AID 2283601)
# How it was run: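 HCT116 cells carrying an inducible beta-lactamase reporter were plated at 4000 cells/well, rested 5 h, then exposed to compounds in DMSO (217-fold dilution) for 16 h at 37C. CCF4-AM substrate was loaded 2 h at room temperature; 460/530 nm emission ratio scored gain-of-signal versus DMSO.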
# [9] = target: Thyroid hormone receptor alpha (Rattus norvegicus) + Thyroid hormone receptor beta (Rattus norvegicus) (UniProt P18113+P63059); experiment: TOX21_TR_LUC_GH3_Antagonist_Followup: Tox21 GH3 Thyroid Hormone Receptor Antagonism Luciferase Follow-Up Assay (AID 2283942)
# How it was run: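 Rat pituitary GH3 cells with a TRα/TRβ-driven luciferase reporter, 5 h attachment, then 15 concentrations (92 uM to 5nM final) plus 1.0 nM T3 agonist, 24 h at 37C/5% CO2. ONE-Glo luminescence; signal change fitted against DMSO baseline.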
# [10] = target: THRA (gene 7067) (UniProt P10827); experiment: TOX21_TRA_COA_Antagonist_Followup_ratio: Tox21 Thyroid Hormone Receptor alpha Antagonism through Coactivator Recruitment Follow-Up Assay, Ratio (AID 2283953)
# Chain of THRA (gene 7067) (P10827 whole entry, looked up, the tested form may be a part): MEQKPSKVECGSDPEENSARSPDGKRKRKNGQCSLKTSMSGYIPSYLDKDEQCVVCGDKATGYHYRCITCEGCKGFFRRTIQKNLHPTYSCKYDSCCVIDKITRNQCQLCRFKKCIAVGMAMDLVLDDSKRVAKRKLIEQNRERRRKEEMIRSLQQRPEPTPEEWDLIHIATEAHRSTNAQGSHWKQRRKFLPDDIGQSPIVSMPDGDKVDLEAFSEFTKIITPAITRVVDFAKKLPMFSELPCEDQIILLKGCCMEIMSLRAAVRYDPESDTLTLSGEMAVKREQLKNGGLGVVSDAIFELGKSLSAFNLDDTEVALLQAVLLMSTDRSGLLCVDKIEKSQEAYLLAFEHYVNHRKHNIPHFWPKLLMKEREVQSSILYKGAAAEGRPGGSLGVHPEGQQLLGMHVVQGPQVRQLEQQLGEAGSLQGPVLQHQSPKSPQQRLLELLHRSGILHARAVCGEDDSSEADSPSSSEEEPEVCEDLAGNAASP
# How it was run: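 520:495 nm emission ratio (excitation 340 nm) reports fluorescein-SRC-2 peptide recruitment to GST-TRα LBD by TR-FRET with Tb anti-GST antibody. Values were normalized to DMSO (0%) and T3 control wells (100%); loss of signal indicated antagonism.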
# [11] = target: THRB (gene 7068) (UniProt P10828); experiment: TOX21_TRB_BLA_Antagonist_Followup_ratio: Tox21 Thyroid Hormone Receptor beta Antagonism Beta-lactamase (BLA) Follow-Up Assay, Ratio (AID 2283958)
# Chain of THRB (gene 7068) (P10828 whole entry, looked up, the tested form may be a part): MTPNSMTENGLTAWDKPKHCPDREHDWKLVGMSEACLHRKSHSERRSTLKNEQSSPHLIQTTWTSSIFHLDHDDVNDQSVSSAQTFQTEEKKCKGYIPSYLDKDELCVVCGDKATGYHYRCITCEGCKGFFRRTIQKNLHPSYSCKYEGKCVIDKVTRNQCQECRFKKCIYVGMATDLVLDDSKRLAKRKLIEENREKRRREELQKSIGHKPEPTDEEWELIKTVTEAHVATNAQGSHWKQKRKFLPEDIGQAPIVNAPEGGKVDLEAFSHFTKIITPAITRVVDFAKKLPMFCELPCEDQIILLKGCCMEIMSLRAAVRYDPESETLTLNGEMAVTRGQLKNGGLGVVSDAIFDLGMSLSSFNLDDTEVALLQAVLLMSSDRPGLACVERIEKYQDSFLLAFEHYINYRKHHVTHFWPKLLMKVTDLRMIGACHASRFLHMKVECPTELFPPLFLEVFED
# How it was run: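 HEK293T cells with a GAL4-TRb LBD fusion and UAS-bla reporter, 3,000 cells/well in phenol red-free DMEM with 2% charcoal-stripped FBS. Exposed 18 h at 37C to 11 concentrations in triplicate; CCF4 460:530 nm ratio after 2 h, DMSO-referenced.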
# [12] = TOX21_TRB_BLA_Antagonist_Followup_viability: Viability Assessment in the Tox21 Thyroid Hormone Receptor beta Antagonism Beta-lactamase (BLA) Follow-Up Assay (AID 2283961)
# How it was run: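 In the same wells as the reporter read, cell health was gauged by CellTiter-Glo ATP luminescence, with signal loss indicating reduced viability. Cells had been exposed to test compounds for 18 h.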
# [13] = target: THRB (gene 7068) (UniProt P10828); experiment: TOX21_TRB_COA_Antagonist_Followup_ratio: Tox21 Thyroid Hormone Receptor beta Antagonism through Coactivator Recruitment Follow-Up Assay, Ratio (AID 2283967)
# How it was run: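 Cell-free TR-FRET coactivator recruitment with GST-tagged TRβ LBD (5.0 nM) and fluorescein-labeled SRC-2 peptide (200 nM) detected by terbium anti-GST antibody (2 nM). The 520:495 nm emission ratio was normalized to DMSO (0%) and T3 (100%).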
# [14] = target: Retinoic acid receptor RXR-alpha (Homo sapiens) (UniProt P19793); experiment: TOX21_TR_RXR_BLA_Antagonist_Followup_ratio: Tox21 Thyroid Hormone Receptor beta Retinoid X Receptor alpha (RXRa) Antagonism Beta-lactamase (BLA) Follow-Up Assay, Ratio (AID 2283972)
# Chain of Retinoic acid receptor RXR-alpha (Homo sapiens) (P19793 whole entry, looked up): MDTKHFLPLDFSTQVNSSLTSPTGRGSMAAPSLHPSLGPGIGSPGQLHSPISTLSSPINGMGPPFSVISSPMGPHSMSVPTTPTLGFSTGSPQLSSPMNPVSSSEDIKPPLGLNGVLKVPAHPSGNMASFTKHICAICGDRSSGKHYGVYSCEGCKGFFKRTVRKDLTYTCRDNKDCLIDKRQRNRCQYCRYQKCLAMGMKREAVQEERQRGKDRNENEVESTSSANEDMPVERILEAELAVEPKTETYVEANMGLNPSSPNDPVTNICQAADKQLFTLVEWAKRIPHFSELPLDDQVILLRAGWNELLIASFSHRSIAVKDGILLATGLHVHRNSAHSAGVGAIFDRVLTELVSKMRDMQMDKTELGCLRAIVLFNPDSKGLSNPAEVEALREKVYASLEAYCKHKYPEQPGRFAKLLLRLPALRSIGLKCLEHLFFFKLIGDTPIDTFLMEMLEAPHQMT
# How it was run: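 Compounds were tested in triplicate at 11 concentrations on RXRa-bla HEK293T cells for 16 h. Substrate cleavage ratio, normalized to DMSO, gave the endpoint.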
structure (smiles),measurement,setting,value
Cc1cc(Nc2ccccc2C(=O)O)ccc1Cl,outcome,[1],inactive
same,AC50,[2],8.52 µM (active)
same,outcome,[3],inactive
same,outcome,[4],inactive
same,AC50,[5],31.9 µM (active)
same,AC50,[6],17.4 µM (active)
same,outcome,[7],inactive
same,AC50,[8],23 µM (active)
same,outcome,[9],inactive
same,outcome,[10],inactive
same,AC50,[11],51.5 µM (active)
same,outcome,[12],inactive
same,outcome,[13],inactive
same,outcome,[14],inactive
C=Cc1c(C)c2cc3[nH]c(cc4nc(cc5nc(cc1[nH]2)C(C)=C5CCC(=O)O)C(CCC(=O)O)=C4C)c(C)c3C=C,outcome,[1],inactive
same,outcome,[2],inactive
same,outcome,[3],inactive
same,outcome,[4],inactive
same,outcome,[5],inactive
same,outcome,[6],inactive
same,outcome,[8],inactive
C[n+]1c2cc(N)ccc2cc2ccc(N)cc21 (tested in a mixture with another compound),outcome,[1],inactive
same,AC50,[2],11.6 µM (active)
same,outcome,[3],inactive
same,AC50,[4],9.45 µM (active)
same,outcome,[5],inactive
same,AC50,[6],9.47 µM (active)
same,outcome,[7],inactive
same,AC50,[8],6.18 µM (active)
same,AC50,[9],18.2 µM (active)
same,AC50,[11],36 µM (active)
same,outcome,[12],inactive
same,AC50,[14],19.2 µM (active)
O=C1C(=O)c2ncccc2-c2cccnc21,outcome,[1],inactive
same,AC50,[2],1.01 µM (active)
same,outcome,[3],inactive
same,AC50,[4],1.08 µM (active)
same,AC50,[5],5.12 µM (active)
same,AC50,[6],0.599 µM (active)
same,outcome,[7],inactive
same,AC50,[8],0.96 µM (active)
same,outcome,[9],inactive
same,outcome,[10],inactive
same,outcome,[11],inactive
same,AC50,[12],5.41 µM (active)
same,outcome,[13],inactive
same,outcome,[14],inactive
CCCCCCNC(=O)n1cc(F)c(=O)[nH]c1=O,AC50,[1],709 nM (active)
same,AC50,[2],0.77 µM (active)
same,AC50,[3],1.26 µM (active)
same,AC50,[4],2.57 µM (active)
same,AC50,[5],3.62 µM (active)
same,AC50,[6],2.87 µM (active)
same,AC50,[7],1.02 µM (active)
same,AC50,[8],2.24 µM (active)
same,AC50,[9],12 µM (active)
same,outcome,[12],inactive
same,outcome,[13],inactive
